T cruzi growth-1 – blocks T. cruzi growth in NIH3T3 culture; inhibition, % at 8.34 µM; T. cruzi beta-gal in NIH3T3, GalScreen luminescence, 90 h; AID 624255; 5.9% of 77,000 active;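 active = mean inhibition above about 93%, with at least 55% of replicates each passing it, limit read from the data, passing the limit was not always enough; inconclusive = only one of those two conditions holds; inactive = neither condition holds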
Pf Dd2 growth – inhibitors of Plasmodium falciparum Dd2 growth | P. falciparum Dd2 growth, SYBR Green, 72 h; stronger effect = lower value | 2.3% of 94,000 active | activity change, % at 10 µM; in the data active = activity change below about -80%; inconclusive = no clear call, values can overlap the other calls
C diff HTS – blocks growth of Clostridium difficile; Clostridium difficile clinical isolate growth, OD600, 24 h; stronger effect = lower value; growth activity, negative = inhibition, % at 16 µg/mL (by protocol); AID 1259249; 0.25% of 86,000 active;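 active = mean growth activity at or below -80% and every replicate also at or below -80%; inconclusive = mean at or below -80% but some replicate above -80%; inactive = mean growth activity above -80%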;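 note: 0% = DMSO wells and -100% = levofloxacin 16 µg/mL wells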
T cruzi growth-2 – blocks T. cruzi growth in NIH3T3 host cells; shares compounds with T cruzi growth-1; T. cruzi beta-gal in NIH3T3, GalScreen luminescence, 90 h; inhibition, % at 8.35 µM; 72% of 5,600 active; AID 651739;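 active = mean replicate inhibition above about 95% and at least 55% of replicates individually reaching it, limit read from the data; inconclusive = only one of the two criteria is met; inactive = neither criterion is met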
T cruzi growth-3 – inhibitors of T. cruzi proliferation; shares compounds with T cruzi growth-1; T. cruzi beta-gal in NIH3T3, GalScreen luminescence, 90 h; inhibition, % at 2.09 µM; 21% of 5,600 active;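 active = mean inhibition above about 95%, with at least 55% of replicates also reaching it, limit read from the data; inconclusive = meets just one of the two conditions; inactive = meets neither condition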;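 note: plate controls were neutral control median for no effect and positive control median for full effect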
NIH3T3 tox – kills mouse NIH/3T3 fibroblasts. NIH/3T3 viability, CellTiter-Glo ATP luminescence, 90 h. AID 651742. 14% of 5,600 active. shares compounds with T cruzi growth-1. cytotoxicity (signal decrease), % at 8.35 µM;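 active = mean signal decrease across replicates above about 35% based on untreated-well scatter, with enough replicates individually passing, limit read from the data; inconclusive = no rule stated though some were filed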;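 note: 0% = median of neutral control wells and 100% = median of positive control wells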
3T3 cytotox 2 – kills mouse NIH/3T3 fibroblasts; AID 651744; NIH/3T3 viability, CellTiter-Glo ATP luminescence, 90 h; shares compounds with T cruzi growth-1; 56% of 5,600 active; inhibition, % at 24.9 µM;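 active = mean loss of cell viability signal at or above a set limit, and enough replicates individually reaching it; inconclusive = meets only the mean limit or only the replicate share; inactive = meets neither condition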;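 note: 0% = median of neutral control wells and 100% = median of positive control wells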
Active calls of the source: *; ? = inconclusive; . = not tested or not shown. An excerpt weighted towards active compounds, which were near 6.7% of everything screened.

SMILES	T cruzi growth-1	Pf Dd2 growth	C diff HTS	T cruzi growth-2	T cruzi growth-3	NIH3T3 tox	3T3 cytotox 2
CN(C)CC(=O)N1[C@@H]2c3cccc(=O)n3C[C@H]1[C@H](CO)[C@H]2C(=O)NCc1ccccc1	1	.	1	.	.	.	.
O=C(NCC1CC1)[C@H]1[C@H](CO)[C@H]2Cn3c(ccc(-c4ccccc4)c3=O)[C@H]2N1Cc1cocn1	98*	-12	-3	-7	-3	-16	-23
Cc1noc(C)c1S(=O)(=O)Nc1ccc2c(c1)C(=O)N([C@H](C)CO)C[C@@H](C)[C@H](CN(C)S(=O)(=O)c1ccc(Cl)cc1)O2	-43	-15	0	.	.	.	.
Cc1ccc(-c2ccc([C@H]3[C@H]4CN(C(=O)Nc5cccc(F)c5)CCCCN4[C@H]3CO)cc2)cc1	72	15	48	.	.	.	.
CO[C@H]1CN(C)C(=O)c2cc(NC(=O)Nc3cccc(Cl)c3)ccc2OC[C@@H](C)NC[C@H]1C	23	-56	.	.	.	.	.
O=C(c1ccc(F)cc1)N1CCCCN2[C@H](CO)[C@H](c3ccc(/C=C/c4ccccc4)cc3)[C@@H]2C1	111*	-18	9	107*	?	23	105*
COc1cccc(NC(=O)N2[C@@H](CO)[C@H](c3ccccc3)[C@@H]2CNC(C)C)c1	102*	-69	-2	101*	42	-18	-13
C[C@H](CO)N1C[C@H](C)[C@H](CN(C)C(=O)NC2CCCCC2)OCCCC[C@H](C)Oc2ccc(NC(=O)Nc3ccc(F)cc3)cc2C1=O	74	-4	6	.	.	.	.
COCC(=O)N1CCCCN2[C@H](C1)[C@@H](c1ccc(-c3ccc(F)cc3)cc1)[C@@H]2CO	81	9	7	.	.	.	.
Cc1ccc(S(=O)(=O)N(C)C[C@@H]2OCCCC[C@@H](C)Oc3ccc(NC(=O)Nc4cccc5ccccc45)cc3C(=O)N([C@H](C)CO)C[C@@H]2C)cc1	.	-75	8	.	.	.	.
CS(=O)(=O)Nc1ccc2c(c1)[C@H]1C[C@H](CC(=O)NCCc3ccccc3)O[C@H](CO)[C@H]1O2	52	9	-4	.	.	.	.
CC(=O)N(C)C[C@@H]1Oc2cc(C#Cc3cccnc3)ccc2S(=O)(=O)N([C@H](C)CO)C[C@@H]1C	20	14	-1	.	.	.	.
COc1ccc(S(=O)(=O)N(C)C[C@H]2OCCCC[C@@H](C)Oc3ccc(NS(=O)(=O)c4ccc(F)cc4)cc3C(=O)N([C@@H](C)CO)C[C@@H]2C)cc1	104*	-34	4	103*	76	10	8
O=C(C[C@H]1C=C[C@@H](NS(=O)(=O)c2ccc(F)cc2)[C@H](CO)O1)NC1CCCCC1	9	-10	.	.	.	.	.
COc1ccc(S(=O)(=O)N(C)C[C@H]2OCc3ccccc3-c3c(n(C)c4ccccc34)C(=O)N([C@H](C)CO)C[C@H]2C)cc1	61	-72	.	.	.	.	.
CC(C)C#Cc1ccc2c(c1)O[C@@H](CN(C)C(=O)Nc1ccccc1)[C@@H](C)CN([C@@H](C)CO)S2(=O)=O	.	-61	4	.	.	.	.
Cc1ccc(S(=O)(=O)N(C)C[C@@H]2Oc3cc(C#Cc4ccncc4)ccc3S(=O)(=O)N([C@H](C)CO)C[C@@H]2C)cc1	62	-70	1	.	.	.	.
COc1ccc(S(=O)(=O)Nc2ccc3c(c2)C(=O)N([C@@H](C)CO)C[C@H](C)[C@H](CN(C)S(C)(=O)=O)O3)cc1	-8	4	0	.	.	.	.
CCC(=O)N1C[C@H](C)[C@@H](OC)CN(C)C(=O)c2ccc(NC(=O)c3ccccc3)cc2OC[C@H]1C	46	-17	.	.	.	.	.
C[C@@H]1CCCCO[C@H](CN(C)S(=O)(=O)c2ccc(F)cc2)[C@@H](C)CN([C@@H](C)CO)C(=O)c2cc(NS(=O)(=O)c3ccc(F)cc3)ccc2O1	111*	-70	2	103*	62	-4	19
Cc1noc(C)c1NC(=O)Nc1ccc2c(c1)C(=O)N([C@@H](C)CO)C[C@H](C)[C@@H](CN(C)S(=O)(=O)c1ccc(Cl)cc1)OCCCC[C@@H](C)O2	99*	-76	0	59	10	-2	4
Cc1ccc(S(=O)(=O)N(C)C[C@H]2OCCCC[C@@H](C)Oc3ccc(NC(=O)NC4CCCCC4)cc3C(=O)N([C@@H](C)CO)C[C@H]2C)cc1	100*	-55	-16	108*	31	-6	-54

Bioassay records deposited in PubChem BioAssay by Broad Institute.
